Rows were chosen to be rich in hits. Some 12% of all compounds tested hit in one or more screens of this group.
Cycloheximide cs – affects cycloheximide protein synthesis inhibition readout, counter-screen. cell reporter, cycloheximide protein synthesis inhibition counterscreen. max response, %. hit rate 12% among 300,000. AID 2314; in the data active = max response mostly above about 13%, no sharp cut-off; inactive = mostly below about 14%; also: read at 38.3 µM for the half of the compounds with a filed dose
FMDV antiviral – blocks foot and mouth disease virus | FMDV antiviral cell-based qHTS | Potency, µM (highest dose often 57.9 µM), hits mostly inhibitors | hit rate 1.2% among 410,000 | AID 1159524; calls by dose curve; tested in HEK293T cells; also: read-out not given here; nearly all actives have a fitted effect of over 45% in size
Shiga toxin inh – inhibitors of Shiga toxin in Vero cells; Vero cells, Shiga toxin protein synthesis inhibition reporter; inhibition, % at 38.7 µM; hit rate 9.2% among 290,000; in the data active = inhibition mostly above about 28%, no sharp cut-off; inactive = mostly below about 43%
Sm TGR block – inhibitors of Schistosoma mansoni thioredoxin glutathione reductase | Q962Y6 | purified TGR, DTNB reduction, TNB absorbance 405 nm | Potency, µM (titrated, usually from 114 µM), usual class: inhibitors | hit rate 3% among 360,000 | AID 485364; active = well fitted inhibition curve with a large enough effect; inconclusive = small, poorly fitted or top-dose-only effect; inactive = no such curve, though single readings can be large or run the other way; also: nearly all actives have a fitted effect of over 60% in size
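Kinetic colorimetric format: TGR-catalysed, NADPH-driven DTNB reduction monitored via TNB absorbance. Enzyme dispensed at 20 nM; compound exposure 15 min at room temperature before reaction start.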
Of the large screens only hits and unclear results are named; the others gave an inactive call.

O=C(N/N=C/c1ccccc1)c1ccco1	Cycloheximide cs 36, Shiga toxin inh 100
COc1ccc(-c2nc(CN3CCN(c4ccccc4OC)CC3)c(C)o2)cc1	FMDV antiviral 28.2µM (no result: Sm TGR block)
COC(=O)N1c2ccccc2C23[C@@H]4CN5CCC[C@]6(CCC12C(O)(C6)C4=O)[C@H]53	none (no result: Cycloheximide cs, Shiga toxin inh, Sm TGR block)
CC(CN1CCc2nnc(CNC(=O)c3cccc(F)c3)n2CC1)c1ccccc1 (stereo not given)	none (no result: Cycloheximide cs, Shiga toxin inh, Sm TGR block)
Cc1ccc(Nc2ncc(C(=O)Nc3ccc(F)cc3F)c3ccccc23)cc1Cl	none (no result: Cycloheximide cs, Shiga toxin inh)
Cc1cccc(-c2cccc(NC(=O)C3CCCN(C(=O)c4cccnc4)C3)c2)c1 (stereo not given)	none
Cc1ccc(NC(=O)Nc2nc3ccccc3s2)cc1NC(=O)Nc1nc2ccccc2s1	none
CC1CCN(CC2CCN(C(=O)Nc3ccc(Br)cc3F)CC2)CC1	none (no result: Cycloheximide cs, Shiga toxin inh)
COc1cc(C)ccc1OCc1cc(C(=O)N2CCCCCCC2)no1	Cycloheximide cs 51, Shiga toxin inh 92
O=C(/C=C/c1ccc(Cl)cc1)NCCc1ccccc1	none
CN1CCNC(=O)C1CC(=O)NCCc1ccccc1F (stereo not given)	none
Cc1ccc(CN2c3ccccc3-c3nc(SCC(=O)NCCc4ccccc4)ncc3S2(=O)=O)cc1	none (no result: Cycloheximide cs, Shiga toxin inh)
CCC1CN(CCNC(=O)c2ccnc(Cl)c2)Cc2cc(OC)ccc2O1 (stereo not given)	none (no result: Cycloheximide cs, Shiga toxin inh, Sm TGR block)
Cc1nc(N2CCOCC2)c2c(C(=O)N(C)Cc3ccccc3)c(C)oc2n1	none (no result: Cycloheximide cs, Shiga toxin inh)
CCOC(=O)C1=C(C)NC(=O)NC1c1ccc(OCC(=O)OC)c(OC)c1 (stereo not given)	none
O=C(Nc1sc2c(c1C(=O)NCC1CCCO1)CCC2)c1cc(=O)c2cc(Cl)ccc2o1 (stereo not given)	none (no result: Cycloheximide cs, Shiga toxin inh)
Cc1ccc(S(=O)(=O)N(CC(=O)NC2CCCC2)c2cccc(C)c2)cc1	none
O=C(NCc1ccc(Cl)cc1)c1cnc(N2CCCCC2)c2ccccc12	none (no result: Cycloheximide cs, Shiga toxin inh)
CN(C)S(=O)(=O)c1cccc(NC(=S)NCCCn2ccnc2)c1	Sm TGR block 50µM
Cc1ccc(NC(=O)c2c(C(F)(F)F)nn(C)c2SCc2cccc(C(F)(F)F)c2)cc1C	Cycloheximide cs 20, Shiga toxin inh 51
COc1ccc(CNC(=O)c2ccc(NC(=O)N3CCCCc4ccccc43)cc2)c(OC)c1	none (no result: Cycloheximide cs, Shiga toxin inh)
O=[N+]([O-])c1ccc(O)c(NC(=S)Nc2ccccc2)c1	Cycloheximide cs 37.2
CCOC(=O)c1ccc(Nc2c(-c3cccc(O)c3)nc3nc[nH]n23)cc1	none (no result: Cycloheximide cs, Shiga toxin inh)
CN(C)c1ccc(NC(=S)NC(=O)/C=C/c2ccco2)cc1	none
O=C(N/N=C/c1cccc(OCc2ccccc2)c1)c1cccs1	Cycloheximide cs 30, Shiga toxin inh 75
Cc1ccc(NC(=O)COC(=O)/C=C/c2cccs2)cc1	none
CC(CCCC(C)(C)O)NC(=O)c1ccc2oc(CCc3ccccc3)nc2c1 (stereo not given)	Cycloheximide cs 14, FMDV antiviral inconclusive
N=C1C(c2nc3ccccc3[nH]2)=C(O)CN1c1ccc(F)cc1	Cycloheximide cs 38
O=C(NCCc1c[nH]c2ccccc12)/C(=C/c1ccco1)NC(=O)c1ccco1	none (no result: Sm TGR block)
O=C(Nc1ccc2c(c1)OCO2)c1cnccn1	Cycloheximide cs 20.8, Shiga toxin inh 88.2
Cc1cc(NC(=O)CSc2ccccn2)no1	none
CC(=O)c1ccc(NC(=O)C2CC(=O)N(Cc3ccccc3)C2)cc1 (stereo not given)	Cycloheximide cs 28.8, Shiga toxin inh 101.0
COc1ccc(N(C(=O)c2cccc([N+](=O)[O-])c2)S(=O)(=O)c2cccs2)cc1	none
Cc1cc(NC(=O)c2ccc3c(c2)OCO3)no1	Cycloheximide cs 29, Shiga toxin inh 106, Sm TGR block inconclusive
Cc1csc(SCC(=O)c2c(N)n(CC(C)C)c(=O)n(C)c2=O)n1	FMDV antiviral inconclusive
CCOC(=O)c1c(C)[nH]c(N=Nc2ccc(OC)cc2)c1C	Cycloheximide cs 35, Shiga toxin inh 85
O=C(CSCCc1ccccn1)Nc1ccccn1	Cycloheximide cs 15
CC(=O)c1cccc(NC(=O)c2ccc3c(c2)CCCC3)c1	Cycloheximide cs 53, Shiga toxin inh 57
O=C(c1ccc2oc(CCc3ccccc3)nc2c1)N1CCC(O)CC1	Cycloheximide cs 52, Shiga toxin inh 75
O=C(NCCCN1CCCC1=O)Nc1ccc(Br)cc1Cl	Cycloheximide cs 28, Shiga toxin inh 38
COc1ccc(C2CC(c3ccccc3)=NN2S(=O)(=O)c2ccccc2)cc1 (stereo not given)	Cycloheximide cs 34, Shiga toxin inh 55
CC(C)c1nnc(NC(=O)c2cnccn2)s1	Cycloheximide cs 17, Shiga toxin inh 38
CC(C)Oc1ccc(C(=O)Nc2ccc([N+](=O)[O-])cc2)cc1	Cycloheximide cs 37, Shiga toxin inh 119
COc1ccc(NC(=O)c2cc(=O)c3ccccc3o2)cc1Cl	none (no result: Shiga toxin inh)
Cc1c(C(=O)N2CCN(c3ccccn3)CC2)oc2c(F)cccc12	none
COc1ccc(CN(CCc2c[nH]c3ccccc23)Cc2ccc(OC)cc2)cc1	none (no result: Cycloheximide cs, Shiga toxin inh, Sm TGR block)
COc1c(C)cccc1C(=O)Nc1ccc(Cl)c(-c2nc3cc(C)ccc3o2)c1	none (no result: Cycloheximide cs, Shiga toxin inh)
Cc1ccc2c(=O)cc(C(=O)Nc3ccc(S(=O)(=O)N(C)Cc4ccccc4)cc3)oc2c1C	none (no result: Cycloheximide cs, Shiga toxin inh)
CC(C)Oc1cccc(C(=O)Nc2ccc3oc(-c4cccc(Cl)c4)nc3c2)c1	none (no result: Cycloheximide cs, Shiga toxin inh)
Cc1oc(-c2cccc(Cl)c2)nc1CN1CCC(C(=O)NCc2ccc(F)cc2)CC1	none (no result: Cycloheximide cs, Shiga toxin inh)
Cc1ccc(NC(=O)CN(C)C(=O)c2cc3c(s2)CCCCC3)cc1	none (no result: Cycloheximide cs, Shiga toxin inh)
CCOC(=O)C1CCN(c2cc3c(cc2NC(=O)c2ccc(Cl)cc2)n(C)c(=O)n3C)CC1	none (no result: Cycloheximide cs, Shiga toxin inh)
O=c1c2c(nc3cc(-c4ccccc4)[nH]n13)CCS2	Cycloheximide cs 43, Shiga toxin inh 75
O=C(NC(=S)NCCSc1ccccc1)c1cccnc1	Cycloheximide cs 27, Shiga toxin inh 37
COc1ccc(C(=O)Nc2nc(-c3nnn(-c4ccc(C(C)C)cc4)c3C)ns2)cc1	none (no result: Cycloheximide cs, Shiga toxin inh)
CCCc1nn(C)c(C(=O)Nc2ccc(Cl)cc2)c1Cl	Cycloheximide cs 25
COc1ccccc1/C=C/C(=O)c1ccccc1	Cycloheximide cs 54.6, Shiga toxin inh 68.6, Sm TGR block inconclusive
COc1ccccc1NS(=O)(=O)c1cccc(C(=O)OCC(=O)Nc2cc(C)on2)c1	none
CCCOc1ccc(N/C=C/C(=O)c2cc(OC)c(OC)c(OC)c2)cc1	none (no result: Shiga toxin inh)
COc1ccc(C(=O)OCC(=O)N(C)C2CCS(=O)(=O)C2)cc1S(=O)(=O)N1CCCc2ccccc21 (stereo not given)	Cycloheximide cs 20
Cc1cc2ncc(-c3cccs3)nc2cc1C	Cycloheximide cs 51, Shiga toxin inh 101
O=S(=O)(Nc1ccc(-c2ccc(N3CCCCC3)nn2)cc1)c1ccc(OC(F)(F)F)cc1	none (no result: Cycloheximide cs, Shiga toxin inh)
CC(C)CNC(=O)CSc1ccc(Cl)cc1	Cycloheximide cs 14.1
Cc1nc2ccccc2c(=O)n1/N=C/c1ccc2ccccc2c1O	Cycloheximide cs 46.2, FMDV antiviral inconclusive, Shiga toxin inh 74.2
COc1ccc(NC(=O)N2CCN(c3cccc(C(F)(F)F)c3)CC2)cc1	FMDV antiviral inconclusive
CS(=O)(=O)Oc1ccc2c(c1)O/C(=C\c1cccnc1)C2=O	Shiga toxin inh 20
O=C(N/N=C/c1cccc(Br)c1)c1ccc(Br)cc1	Cycloheximide cs 22

Bioassay records (PubChem)
